An excerpt weighted towards active compounds, which were near 6.7% of everything screened.
T cruzi growth-1 – T. cruzi proliferation inhibition | T. cruzi beta-gal in NIH3T3, GalScreen luminescence, 90 h | inhibition, % at 8.34 µM | hit rate 5.9% among 77,000 | AID 624255;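 active means mean inhibition above about 93%, with at least 55% of replicates each passing it, limit read from the data, passing the limit was not always enough; inconclusive means only one of those two conditions holds; inactive means neither condition holds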
Pf Dd2 growth – blocks growth of Plasmodium falciparum Dd2 parasites; P. falciparum Dd2 growth, SYBR Green, 72 h; active compounds read low; AID 1159554; hit rate 2.3% among 94,000; activity change, % at 10 µM; in the data active means activity change below about -80%; inconclusive means no clear call, values can overlap the other calls
C diff HTS – C. difficile growth inhibition. growth activity, negative = inhibition, % at 16 µg/mL (by protocol). Clostridium difficile clinical isolate growth, OD600, 24 h; active compounds read low. hit rate 0.25% among 86,000;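 active means mean growth activity at or below -80% and every replicate also at or below -80%; inconclusive means mean at or below -80% but some replicate above -80%; inactive means mean growth activity above -80%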;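 further: 0% = DMSO wells and -100% = levofloxacin 16 µg/mL wells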
T cruzi growth-2 – inhibitors of T. cruzi proliferation; shares compounds with T cruzi growth-1; T. cruzi beta-gal in NIH3T3, GalScreen luminescence, 90 h; inhibition, % at 8.35 µM; hit rate 72% among 5,600; AID 651739;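 active means mean replicate inhibition above about 95% and at least 55% of replicates individually reaching it, limit read from the data; inconclusive means only one of the two criteria is met; inactive means neither criterion is met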
T cruzi growth-3 – inhibitors of T. cruzi proliferation. T. cruzi beta-gal in NIH3T3, GalScreen luminescence, 90 h. shares compounds with T cruzi growth-1. hit rate 21% among 5,600. inhibition, % at 2.09 µM;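 active means mean inhibition above about 95%, with at least 55% of replicates also reaching it, limit read from the data; inconclusive means meets just one of the two conditions; inactive means meets neither condition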;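 further: plate controls were neutral control median for no effect and positive control median for full effect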
3T3 cytotox – kills mouse NIH/3T3 fibroblasts | shares compounds with T cruzi growth-1 | NIH/3T3 viability, CellTiter-Glo ATP luminescence, 90 h | cytotoxicity (signal decrease), % at 8.35 µM | hit rate 14% among 5,600 | AID 651742;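 active means mean signal decrease across replicates above about 35% based on untreated-well scatter, with enough replicates individually passing, limit read from the data; inconclusive means no rule stated though some were filed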;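 further: 0% = median of neutral control wells and 100% = median of positive control wells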
NIH3T3 tox 2 – kills mouse NIH/3T3 fibroblasts | shares compounds with T cruzi growth-1 | NIH/3T3 viability, CellTiter-Glo ATP luminescence, 90 h | inhibition, % at 24.9 µM | hit rate 56% among 5,600 | AID 651744;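 active means mean loss of cell viability signal at or above a set limit, and enough replicates individually reaching it; inconclusive means meets only the mean limit or only the replicate share; inactive means meets neither condition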;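 further: 0% = median of neutral control wells and 100% = median of positive control wells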
Numbers without * were called inactive.

Results for O=C(c1ccc2c(c1)OCO2)N1CC[C@@H]2[C@H]1c1cc(C#Cc3ccccc3)ccc1N[C@@H]2CO ?
T cruzi growth-1: 93*; Pf Dd2 growth: -10; C diff HTS: 1; T cruzi growth-2: 107*; T cruzi growth-3: 31; 3T3 cytotox: -26; NIH3T3 tox 2: 17

What do the screens show for `CC(C)CC#Cc1ccc2c(c1)O[C@H](CN(C)C(=O)Nc1ccccc1)[C@@H](C)CN([C@@H](C)CO)S2(=O)=O`?
T cruzi growth-1: 125*; Pf Dd2 growth: -59; C diff HTS: 3; T cruzi growth-2: 105*; T cruzi growth-3: inconclusive; 3T3 cytotox: 11; NIH3T3 tox 2: 101*

What do the screens show for `CCNC(=O)C[C@@H]1CC[C@H]2[C@@H](COc3ccc(NC(=O)Cc4ccccc4)cc3C(=O)N2C)O1`?
T cruzi growth-1: 105*; Pf Dd2 growth: 0; C diff HTS: 0; T cruzi growth-2: 104*; T cruzi growth-3: 4; 3T3 cytotox: 15; NIH3T3 tox 2: 23

How did C[C@H]1CN([C@@H](C)CO)C(=O)c2cc(C#Cc3ccccc3F)cnc2O[C@H]1CN(C)S(=O)(=O)c1ccccc1 do in these assays?
Pf Dd2 growth: -75; C diff HTS: -11

How did COc1ccc(C#Cc2ccc([C@H]3[C@H](CO)N4CCCCN(C(=O)Nc5ccc(F)cc5)C[C@@H]34)cc2)cc1 do in these assays?
T cruzi growth-1: 63; Pf Dd2 growth: -55; C diff HTS: 4

Results for COc1ccc(S(=O)(=O)N(C)C[C@H]2OCCCC[C@H](C)Oc3ccc(NS(=O)(=O)c4ccc(Cl)cc4)cc3C(=O)N([C@@H](C)CO)C[C@H]2C)cc1 ?
Pf Dd2 growth: -88*; C diff HTS: 1

Results for Cc1noc(C)c1NC(=O)N(C)C[C@@H]1Oc2ccc(N(C)C)cc2C(=O)N([C@H](C)CO)C[C@H]1C ?
T cruzi growth-1: 106*; Pf Dd2 growth: -28; C diff HTS: 3; T cruzi growth-2: -94; T cruzi growth-3: 3; 3T3 cytotox: -18; NIH3T3 tox 2: 10

Results for O=C(C[C@H]1CC[C@@H](NS(=O)(=O)c2ccc(F)cc2)[C@H](CO)O1)NC1CCC1 ?
T cruzi growth-1: 119*; Pf Dd2 growth: 13; C diff HTS: 0; T cruzi growth-2: 47; T cruzi growth-3: 28; 3T3 cytotox: 8; NIH3T3 tox 2: 15

How did CCCC#Cc1ccc([C@@H]2[C@H]3CN(C(=O)c4ccncc4)CC(=O)N3[C@H]2CO)cc1 do in these assays?
Pf Dd2 growth: 19; C diff HTS: -1

Results for CC(C)C#Cc1ccc2c(c1)O[C@@H](CN(C)C(=O)Cc1ccccn1)[C@H](C)CN([C@H](C)CO)S2(=O)=O ?
T cruzi growth-1: 20; Pf Dd2 growth: -53; C diff HTS: 0

What do the screens show for `C[C@H]1CN([C@@H](C)CO)S(=O)(=O)c2ccc(-c3ccncc3)cc2O[C@@H]1CN(C)Cc1ccc(Oc2ccccc2)cc1`?
T cruzi growth-1: inconclusive; Pf Dd2 growth: -79; C diff HTS: 35; T cruzi growth-2: 92; T cruzi growth-3: 107*; 3T3 cytotox: 86*; NIH3T3 tox 2: 103*

What do the screens show for `C[C@H]1CN([C@@H](C)CO)C(=O)Cc2cc(NC(=O)CCN3CCOCC3)ccc2O[C@@H]1CN(C)C(=O)Nc1ccc(F)cc1`?
T cruzi growth-1: -6; Pf Dd2 growth: 12; C diff HTS: 1

What do the screens show for `C[C@@H]1CCCCO[C@H](CN(C)C(=O)C2CCCCC2)[C@@H](C)CN([C@H](C)CO)C(=O)c2cc(NC(=O)Nc3ccc(C(F)(F)F)cc3)ccc2O1`?
T cruzi growth-1: 120*; Pf Dd2 growth: -42; C diff HTS: 14; T cruzi growth-2: 105*; T cruzi growth-3: 87; 3T3 cytotox: 10; NIH3T3 tox 2: inconclusive

How did CCCC(=O)N1CC2(C1)CN(C(=O)CC1CC1)[C@H](CO)c1c2c2ccc(OC)cc2n1C do in these assays?
Pf Dd2 growth: -15; C diff HTS: -5

How did CCCN1C[C@H](C)[C@H](OC)CN(C)C(=O)c2ccc(NC(=O)Nc3ccccc3F)cc2OC[C@@H]1C do in these assays?
T cruzi growth-1: -10; Pf Dd2 growth: -6

Results for C[C@@H]1CN([C@@H](C)CO)C(=O)c2cc(NC(=O)Nc3ccccc3)ccc2O[C@@H](C)CCCCO[C@H]1CN(C)C(=O)Nc1cccc2ccccc12 ?
T cruzi growth-1: 31; Pf Dd2 growth: -37; C diff HTS: -2

What do the screens show for `C[C@H]1CN([C@@H](C)CO)C(=O)c2cc(C#CC3CCCCC3)cnc2O[C@H]1CN(C)S(=O)(=O)c1cccc(F)c1`?
Pf Dd2 growth: -12; C diff HTS: 7

What do the screens show for `CCC(=O)N1C[C@@H](C)[C@@H](OC)CN(C)C(=O)c2ccc(NC(=O)Nc3ccc(Cl)cc3)cc2OC[C@@H]1C`?
T cruzi growth-1: 41; Pf Dd2 growth: -22

What do the screens show for `O=C(c1ccncc1)N1C[C@@H]2[C@H](c3ccccc31)[C@@H](CO)N2C(=O)Nc1ccccc1Cl`?
T cruzi growth-1: 17; Pf Dd2 growth: -1; C diff HTS: 2

What do the screens show for `C[C@@H]1CN([C@H](C)CO)C(=O)c2cc(NS(=O)(=O)c3cccs3)ccc2O[C@@H](C)CCCCO[C@@H]1CN(C)Cc1ccc(C(F)(F)F)cc1`?
T cruzi growth-1: 98*; Pf Dd2 growth: -55; C diff HTS: 8; T cruzi growth-2: 92; T cruzi growth-3: 114*; 3T3 cytotox: -6; NIH3T3 tox 2: 54*

How did C[C@H](CO)N1C[C@H](C)[C@H](CN(C)Cc2ccc(-c3ccccc3)cc2)Oc2ccc(NS(=O)(=O)c3ccc(F)cc3)cc2C1=O do in these assays?
T cruzi growth-1: 75; Pf Dd2 growth: 0; C diff HTS: 19

How did C[C@@H]1CN([C@H](C)CO)C(=O)c2cc(NC(=O)Cn3cnnn3)ccc2O[C@@H]1CN(C)S(=O)(=O)c1cn(C)cn1 do in these assays?
T cruzi growth-1: 16; Pf Dd2 growth: 29

What do the screens show for `CCC(=O)N[C@H]1C=C[C@H](CC(=O)NCc2cc(F)cc(F)c2)O[C@@H]1CO`?
T cruzi growth-1: -9; Pf Dd2 growth: 15

How did N#Cc1cccc(-c2ccc([C@@H]3[C@H](CO)N4CCCCN(C(=O)Nc5ccccc5)C[C@@H]34)cc2)c1 do in these assays?
T cruzi growth-1: 98*; Pf Dd2 growth: -17; C diff HTS: 37; T cruzi growth-2: 108*; T cruzi growth-3: 88; 3T3 cytotox: 36*; NIH3T3 tox 2: 106*

Results for C[C@@H]1CCCCO[C@H](CN(C)S(=O)(=O)c2ccccc2)[C@H](C)CN([C@@H](C)CO)C(=O)c2cc(NS(=O)(=O)c3ccc(Cl)cc3)ccc2O1 ?
T cruzi growth-1: 118*; Pf Dd2 growth: -15; C diff HTS: -16; T cruzi growth-2: 92; T cruzi growth-3: 88; 3T3 cytotox: -4; NIH3T3 tox 2: -10

How did COc1ccc2c3c([nH]c2c1)[C@H](CO)N(C(=O)C1CCC1)CC31CCN(Cc2nccs2)CC1 do in these assays?
Pf Dd2 growth: -75; C diff HTS: -5

From PubChem BioAssay
